Values joined by “and” are separate entries in the source; they are usually repeats but may differ in a detail not shown here. Equal values may be shown once. Inconclusive results are not listed. Entries that show only a call come without a potency. Active and inactive are the calls of the source. Calls follow the shape of the dose curve; as a rule, active = well fitted inhibition curve with a large enough effect in the signal ratio in the repeat runs (not every such curve was filed as active); inconclusive = weak or mixed curves; inactive = flat fitted curve, though single readings scatter; the % refers to the signal ratio.
Potency is read from the fitted curve at half-maximal effect.

The target in the assay is Progesterone receptor (Homo sapiens) (UniProt P06401). Put plainly: qHTS assay to identify small molecule antagonists of the progesterone receptor (PR) signaling pathway (AID 1346795). As to conditions: PR-UAS-bla HEK293T, beta-lactamase FRET ratio, 16 h; series mostly up to 92.4 µM. An excerpt: National Center for Advancing Translational Sciences [NCATS]
Sequence of Progesterone receptor (Homo sapiens) (P06401 whole entry, looked up): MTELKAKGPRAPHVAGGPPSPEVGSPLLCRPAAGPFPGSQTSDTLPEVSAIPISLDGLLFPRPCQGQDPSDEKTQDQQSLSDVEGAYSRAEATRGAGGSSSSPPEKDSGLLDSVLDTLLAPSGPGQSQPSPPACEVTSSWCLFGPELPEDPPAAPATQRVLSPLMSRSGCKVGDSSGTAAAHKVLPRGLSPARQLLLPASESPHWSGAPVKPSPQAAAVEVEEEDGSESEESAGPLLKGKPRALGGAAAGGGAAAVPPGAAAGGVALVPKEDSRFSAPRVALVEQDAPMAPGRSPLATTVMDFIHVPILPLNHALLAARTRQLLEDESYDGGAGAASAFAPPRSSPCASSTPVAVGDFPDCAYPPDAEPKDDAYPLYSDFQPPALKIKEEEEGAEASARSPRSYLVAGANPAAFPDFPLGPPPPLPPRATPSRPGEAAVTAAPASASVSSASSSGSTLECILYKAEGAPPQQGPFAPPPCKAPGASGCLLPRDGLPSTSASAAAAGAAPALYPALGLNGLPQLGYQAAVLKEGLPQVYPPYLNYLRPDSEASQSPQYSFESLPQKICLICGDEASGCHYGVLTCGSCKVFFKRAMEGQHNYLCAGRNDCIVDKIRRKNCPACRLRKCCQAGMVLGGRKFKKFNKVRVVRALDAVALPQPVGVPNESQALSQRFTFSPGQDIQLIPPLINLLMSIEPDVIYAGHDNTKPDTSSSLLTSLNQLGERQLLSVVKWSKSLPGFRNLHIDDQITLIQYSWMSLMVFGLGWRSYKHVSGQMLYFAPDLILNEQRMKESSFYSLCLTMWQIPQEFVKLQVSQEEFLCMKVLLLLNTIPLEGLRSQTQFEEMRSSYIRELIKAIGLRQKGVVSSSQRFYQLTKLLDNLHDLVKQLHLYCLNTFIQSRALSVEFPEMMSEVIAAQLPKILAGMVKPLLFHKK
NIH Chemical Genomics Center [NCGC]
U.S. Environmental Protection Agency [EPA]
National Institutes of Environmental Health Sciences [NIEHS]
National Toxicology Program [NTP]
U.S. Food and Drug Administration [FDA]
Progesterone receptor (PR), a nuclear hormone receptor, plays an important role in development, metabolic homeostasis and reproduction. […] Endocrine disrupting chemicals (EDCs) and their interactions with steroid hormone receptors like PR causes disruption of normal endocrine function. To identify the compounds that inhibit PR signaling, a PR-UAS-bla GripTite cell line i.e. PR-UAS-bla HEK293T (Invitrogen, Carlsbad, CA, USA) containing a beta-lactamase reporter gene under the control of an Upstream Activator Sequence (UAS) was used to screen Tox21 10K compound library.
Tox21 Assay Protocol Summary:
PR-UAS-bla HEK293T cells were dispensed at 3,000 cells/4 uL of assay medium containing 2% charcoal stripped FBS per well into black wall/clear-bottom 1536-well plates using a Multidrop Combi (ThermoFisher Scientific, Waltham, MA) dispenser. After the assay plates were incubated at a 37C and 5% CO2 for 6 hr, 23 nL of compounds dissolved in DMSO, positive controls or DMSO only was transferred to the assay plate by a Pintool station (Kalypsys, San Diego, CA), followed by addition of 1 uL (1nM as final concentration) of Promegestone (R5020) in assay medium using a BioRAPTR FRD (Flying Reagent Dispenser, Aurora Discovery, San Diego, CA). The plates were incubated at 37C and 5% CO2 for 16 hr. Then 1 uL of LiveBLAzer B/G FRET substrate was added using a FRD. After the plates were incubated at room temperature for 2 hours, fluorescence intensity was measured by an Envision plate reader (PerkinElmer, Shelton, CT).
In the case of `CCC(C)C=O` (stereo not given), the Potency result is “inactive”.

Consider `O=C(Cl)c1c(Cl)c(Cl)c(C(=O)Cl)c(Cl)c1Cl`, for which the Potency entry is “inactive”.

Take `CCCCCCCCCCC=CC1CC(=O)OC1=O` (stereo not given): the Potency result is “inactive”.

On to `CCCCCCCCC`, for which the Potency entry is “inactive”.

For `O=C(c1cc(O)c(O)c(O)c1)c1ccc(O)c(O)c1O`, the Potency entry is “inactive”.

Turning to `Cc1cc(O)c2c(c1)C(=O)c1cc(O)cc(O)c1C2=O`, the Potency was 29.9 µM (active) and 27.3 µM (active).

For the compound `O=C(c1ccc(O)cc1)c1ccc(O)cc1O`, the Potency is 19.5 µM (active).

In the case of `O=C(Oc1ccccc1)c1ccc(O)cc1`, the Potency is 61.1 µM (active).

With `CC(C)(CO)COC(=O)C(C)(C)CO`, the Potency entry is “inactive”.

For the compound `ClC1=C(Cl)C(Cl)(Cl)C(Cl)=C1Cl`, the Potency result is “inactive”.

For the compound `O=[N+]([O-])c1cc(N(CCO)CCO)ccc1NCCO`, the Potency result was “inactive”.

Turning to `O=[N+]([O-])c1cccc(Cl)c1`, the Potency result was “inactive”.

On to `CCCCCCC(C)(C)S`, for which the Potency result was “inactive”.

For the compound `CC1=C(CC(=O)O)c2cc(F)ccc2/C1=C\c1ccc(S(C)=O)cc1` (stereo not given), the Potency entry was “inactive”.

Take `Clc1ccc(Cl)c(Cl)c1Cl`: the Potency result is “inactive”.

For the compound `CC(=O)[C@@]1(O)CC[C@H]2[C@@H]3CCC4=CC(=O)CC[C@]4(C)[C@H]3CC[C@@]21C`, the Potency result was “inactive”.

Regarding `CCCCOCCOCCOC(=O)CCCCC(=O)OCCOCCOCCCC`, the Potency entry is “inactive”.

On to `CCCCC(CC)COC(C)=O` (stereo not given), for which the Potency result was “inactive”.

With `CC(C)NCC(O)COc1cccc2ccccc12` (stereo not given), the Potency entry was “inactive”.

`O=C1CCCCC1`: the Potency result is “inactive”.

`O=c1c(-c2ccc(O)cc2)coc2cc(O)ccc12`: the Potency entry is “inactive”.

`Clc1cc(Cl)c(Cl)cc1Cl`: the Potency entry is “inactive”.

Take `CCc1ccc(O)cc1`: the Potency result was “inactive”.

On to `NC(=O)NNc1ccccc1`, for which the Potency entry was “inactive”.

In the case of `O=S(=O)(O)c1cc(S(=O)(=O)O)c2c(N=Nc3ccccc3)c(O)ccc2c1`, the Potency entry was “inactive”.

As for `CCCCCC/C=C/CCCCCCCC(=O)O`, the Potency entry is “inactive”.

For `Oc1c(Cl)cc(Cl)c(Cl)c1Cl`, the Potency result is “inactive”.

Take `Cc1ccc(C)c(C)c1`: the Potency entry is “inactive”.

On to `CCCCOCCO`, for which the Potency result was “inactive”.

For the compound `CCCCCCCCCCCCOCC1CO1` (stereo not given), the Potency result was “inactive”.

Take `CCCCC/C=C\C/C=C\CCCCCCCC(=O)OC`: the Potency result was “inactive”.

Regarding `OC[C@@H](O)[C@H](O)[C@H](O)[C@@H](O)CO`, the Potency result is “inactive”.

On to `CCCCCCCCCCCCN`, for which the Potency result was “inactive”.

For the compound `C=C(C#N)C(=O)OCC`, the Potency result was “inactive”.

As for `CCOC(=O)C1OC1c1ccccc1` (stereo not given), the Potency result was “inactive”.

As for `CCCCC(CC)C(=O)OCCOCCOCCOC(=O)C(CC)CCCC` (stereo not given), the Potency result is “inactive”.

For the compound `O=C(O)c1cc(-c2ccccc2)nc2ccccc12`, the Potency result is “inactive”.

Regarding `CC1COc2ccccc2N1C(=O)C(Cl)Cl` (stereo not given), the Potency is 30.6 µM (active) and 24.3 µM (active).

With `NCCNCCNCCNCCN`, the Potency result is “inactive”.

Turning to `CCCCCCOC(C)=O`, the Potency entry was “inactive”.

The values are drawn from PubChem BioAssay (Tox21).
